# Source: PubChem BioAssay (NCATS)
# Where “and” joins values, the source holds several entries; their conditions need not be identical. Identical values can stand only once. Values without a mark were called inactive. Inconclusive results are not listed. This is one part of the list. Calls of active or inactive are those of the source.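 The calls were made as follows, unless noted: active = dose-dependent loss of cell ATP signal giving a full or clear fitted curve, ranked by lower potency value; inconclusive = weak partial curve or response only at the top dose; inactive = no loss of viability signal.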
# Tests used:
# [1] = Cell Viability - Jurkat (AID 426); conditions: qHTS;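 also: potency is read from the fitted curve at half-maximal effect; cells exposed to compound for 40 hours at 37 °C before ATP read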
# Outline: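 Cytotoxicity was scored as loss of cellular ATP, measured by luciferase-based luminescence, in Jurkat clone E6-1 cells after 40 h compound treatment; tamoxifen and doxorubicin served as positive controls.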
# [2] = qHTS assay to identify small molecules that stimulate interleukin-8 (IL-8) secretion (AID 651758; active = well fitted activation curve with a large enough effect in the signal ratio; the % refers to the signal ratio; also: 0% is about no effect); conditions: HTRF ratio (665/615); series mostly up to 92.2 µM
# Outline: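 Compounds are added to THP-1 cells (2000 per well) and left 16 hrs at 37 C. A labeled anti-IL-8 antibody pair is then added, and IL-8 secretion is measured by time-resolved FRET after 1-3 hrs at room temperature.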
# [3] = target: Androgen receptor (Homo sapiens) (UniProt P10275); test: qHTS assay for small molecule agonists of androgen receptor signaling (AID 588515; active = well fitted curve in the direction sought with a large enough effect in the signal ratio, with a control signal flat; the % refers to the signal ratio; also: % is scaled to controls: 0 for no effect and ±100 for the full control effect); conditions: AR-UAS-bla HEK293, beta-lactamase ratio, agonist 16 h; stronger effect = higher value
# Chain of Androgen receptor (Homo sapiens) (P10275 whole entry, looked up): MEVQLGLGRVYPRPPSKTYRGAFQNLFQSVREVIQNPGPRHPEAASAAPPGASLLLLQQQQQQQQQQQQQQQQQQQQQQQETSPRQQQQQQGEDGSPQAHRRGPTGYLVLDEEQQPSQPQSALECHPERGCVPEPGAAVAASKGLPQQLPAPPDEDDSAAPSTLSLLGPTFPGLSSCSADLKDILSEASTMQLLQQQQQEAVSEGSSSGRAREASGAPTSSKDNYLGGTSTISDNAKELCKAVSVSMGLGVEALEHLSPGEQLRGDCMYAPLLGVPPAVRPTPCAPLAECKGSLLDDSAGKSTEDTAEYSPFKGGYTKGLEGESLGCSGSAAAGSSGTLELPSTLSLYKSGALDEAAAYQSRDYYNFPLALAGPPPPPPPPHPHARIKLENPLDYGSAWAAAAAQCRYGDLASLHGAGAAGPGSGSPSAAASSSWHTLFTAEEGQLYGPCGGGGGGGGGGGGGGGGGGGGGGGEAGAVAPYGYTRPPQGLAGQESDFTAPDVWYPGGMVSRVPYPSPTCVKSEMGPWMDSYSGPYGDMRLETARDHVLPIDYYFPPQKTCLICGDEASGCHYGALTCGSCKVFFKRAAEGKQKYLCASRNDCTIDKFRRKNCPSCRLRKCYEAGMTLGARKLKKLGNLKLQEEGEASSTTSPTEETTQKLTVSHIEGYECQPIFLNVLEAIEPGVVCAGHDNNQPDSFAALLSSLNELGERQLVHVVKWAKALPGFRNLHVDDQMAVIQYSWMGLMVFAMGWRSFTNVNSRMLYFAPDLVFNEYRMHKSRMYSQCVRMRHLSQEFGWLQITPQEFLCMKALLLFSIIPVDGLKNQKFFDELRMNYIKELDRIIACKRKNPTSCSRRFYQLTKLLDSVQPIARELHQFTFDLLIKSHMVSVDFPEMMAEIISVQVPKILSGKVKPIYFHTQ
# Outline: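 Stimulation of an AR-responsive β-lactamase reporter in GripTite HEK293 cells was measured after 16 h compound exposure at 37 °C, via CCF4 fluorescence after 2 h RT. EC50 from Hill fits, normalized to R1881 at 30 nM.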
# [4] = target: Androgen receptor (Homo sapiens) (UniProt P10275); test: qHTS assay for small molecule antagonists of androgen receptor signaling (AID 588516; active = well fitted curve in the direction sought with a large enough effect in the signal ratio, with a control signal flat, not every such curve was filed as active; the % refers to the signal ratio; also: % is scaled to controls: 0 for no effect and ±100 for the full control effect); conditions: AR-UAS-bla HEK293, beta-lactamase ratio, antagonist mode, 16 h; series mostly up to 76.8 µM
# Outline: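 Cells were plated and incubated 5 h, compounds added in titration, then R1881 (10 nM final) as agonist. After 16 h at 37 C, CCF4 substrate was loaded for 2 h at room temperature and fluorescence measured.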
# [5] = system: HIV-1 nucleocapsid protein NCp7 (binding to TG oligonucleotide); test: HIV Nucleocapsid (AID 346; call rule not given here;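 also: potency is read from the fitted curve at half-maximal effect; potency is for inhibitors that block NC binding and lower polarization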); conditions: HIV-1 NC / fluorescein-TGTGTGTG probe, fluorescence polarization
# Outline: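 Reagents dispensed (10 nM TG4xF, 100 nM HIV-1 NC), plates spun, compounds pin-transferred, then incubated 1 hr at room temperature before FP imaging. Buffer: Hepes pH 7.5, 250mM NaCl, 1uM ZnCl2, 100 uM TCEP, 5 mM 2-mercaptoethanol.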
# [6] = target: Cytochrome P450 3A4 (Homo sapiens) (UniProt P08684); test: qHTS Assay for Activators of Cytochrome P450 3A4 (AID 885; active = well fitted curve in the direction sought with a large enough effect; an effect the other way counts as inactive or inconclusive; also: nearly all actives have a fitted effect of over 65% in size); conditions: recombinant CYP3A4, Luciferin-PPXE luminescence, 60 min; series mostly up to 57.1 µM
# Chain of Cytochrome P450 3A4 (Homo sapiens) (P08684 whole entry, looked up): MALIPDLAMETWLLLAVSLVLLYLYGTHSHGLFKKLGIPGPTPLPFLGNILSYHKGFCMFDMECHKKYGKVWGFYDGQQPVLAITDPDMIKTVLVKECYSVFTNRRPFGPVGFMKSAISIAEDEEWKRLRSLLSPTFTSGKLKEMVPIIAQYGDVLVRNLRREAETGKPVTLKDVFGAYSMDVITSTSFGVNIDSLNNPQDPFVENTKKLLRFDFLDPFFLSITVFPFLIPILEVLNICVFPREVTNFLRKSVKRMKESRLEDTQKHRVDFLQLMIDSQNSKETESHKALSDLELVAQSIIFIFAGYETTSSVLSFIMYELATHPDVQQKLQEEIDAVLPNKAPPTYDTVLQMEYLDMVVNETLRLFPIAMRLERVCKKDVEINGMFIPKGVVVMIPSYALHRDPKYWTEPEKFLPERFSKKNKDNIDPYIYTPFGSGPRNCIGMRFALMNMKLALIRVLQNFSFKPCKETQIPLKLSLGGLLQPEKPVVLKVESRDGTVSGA
# Outline: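 Using 20nM recombinant human CYP3A4 in potassium phosphate (200mM), substrate Luciferin-PPXE at 25uM, luminescent luciferin detection followed a 60-min RT NADPH reaction; data scaled to 57 uM ketoconazole.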
# [7] = target: Bile acid receptor (Homo sapiens) (UniProt Q96RI1); test: qHTS assay for small molecule agonists of farnesoid X receptor signaling (AID 588527; calls by dose curve;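 also: 0% = vehicle basal and 100% = reference agonist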); conditions: HEK293T FXR-UAS-bla, beta-lactamase ratio, 16 h; stronger effect = higher value
# Chain of Bile acid receptor (Homo sapiens) (Q96RI1 whole entry, looked up): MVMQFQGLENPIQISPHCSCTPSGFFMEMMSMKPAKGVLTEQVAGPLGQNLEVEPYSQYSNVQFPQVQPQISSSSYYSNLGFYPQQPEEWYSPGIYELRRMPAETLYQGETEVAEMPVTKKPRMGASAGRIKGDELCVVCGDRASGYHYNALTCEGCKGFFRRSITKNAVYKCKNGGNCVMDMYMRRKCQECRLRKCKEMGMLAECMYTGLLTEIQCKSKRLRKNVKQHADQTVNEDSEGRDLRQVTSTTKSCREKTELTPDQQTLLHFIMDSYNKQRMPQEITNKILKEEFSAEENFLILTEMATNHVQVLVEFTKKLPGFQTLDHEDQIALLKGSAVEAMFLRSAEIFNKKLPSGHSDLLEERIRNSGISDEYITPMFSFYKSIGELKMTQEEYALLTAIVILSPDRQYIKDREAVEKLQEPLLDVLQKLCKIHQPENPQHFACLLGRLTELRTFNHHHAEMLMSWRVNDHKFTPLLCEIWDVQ
# Outline: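 Quantitative HTS used FXR-UAS-bla HEK293T cells with 16 h compound incubation at 37 C. EC50 values came from concentration-response curves normalized to chenodeoxycholic acid.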
# [8] = target: Endonuclease 4 (Escherichia coli (strain K12)) (UniProt P0A6C1); test: Counterscreen for APE1 Inhibitors: qHTS Assay for Inhibitors of Endonuclease IV (AID 2565; active = well fitted curve in the direction sought with a large enough effect; an effect the other way counts as inactive or inconclusive; also: potency is read from the fitted curve at half-maximal effect); conditions: E. coli Endo IV, fluorogenic AP-site DNA cleavage; series mostly up to 27.1 µM
# Outline: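 Read-out: fluorescence rise (ex 525/em 598 nm) from incision of a TAMRA/BHQ-2 double-stranded THF abasic-site substrate (50 nM), measured kinetically; third-minus-first read difference gave reaction progress. Enzyme 2 nM.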
# [9] = target: DNA repair nuclease/redox regulator APEX1 (Homo sapiens) (UniProt P27695); test: Confirmation qHTS Assay for Inhibitors of the Human Apurinic/apyrimidinic Endonuclease 1 (APE1) (AID 2572; active = well fitted curve in the direction sought with a large enough effect; an effect the other way counts as inactive or inconclusive; also: potency is read from the fitted curve at half-maximal effect; nearly all actives have a fitted effect of over 30% in size); conditions: purified APE1, fluorogenic abasic-site DNA cleavage
# Chain of DNA repair nuclease/redox regulator APEX1 (Homo sapiens) (P27695 whole entry, looked up): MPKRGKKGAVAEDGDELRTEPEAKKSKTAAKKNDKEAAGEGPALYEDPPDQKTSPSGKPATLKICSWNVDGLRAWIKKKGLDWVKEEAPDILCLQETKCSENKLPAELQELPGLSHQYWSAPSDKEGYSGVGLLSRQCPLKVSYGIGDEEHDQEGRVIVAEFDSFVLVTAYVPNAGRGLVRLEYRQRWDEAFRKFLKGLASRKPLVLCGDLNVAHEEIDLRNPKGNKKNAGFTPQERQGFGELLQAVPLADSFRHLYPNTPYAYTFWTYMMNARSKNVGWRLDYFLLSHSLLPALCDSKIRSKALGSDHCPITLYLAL
# Outline: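 APE1 preincubated 15 min RT with compound; 50 nM TAMRA/BHQ-2 THF-abasic duplex added; kinetic fluorescence, 3 reads at 60 s intervals, Ex 525/Em 598; progress = read 3 minus read 1.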
# [10] = target: Tyrosyl-DNA phosphodiesterase 1 (Homo sapiens) (UniProt Q9NUW8); test: Confirmation Assay for Inhibitors of Tyrosyl-DNA Phosphodiesterase (TDP1) (AID 489007; active = well fitted curve in the direction sought with a large enough effect; an effect the other way counts as inactive or inconclusive; also: potency is read from the fitted curve at half-maximal effect; nearly all actives have a fitted effect of over 40% in size); conditions: recombinant human TDP1 enzymatic activity, dose-response
# Chain of Tyrosyl-DNA phosphodiesterase 1 (Homo sapiens) (Q9NUW8 whole entry, looked up): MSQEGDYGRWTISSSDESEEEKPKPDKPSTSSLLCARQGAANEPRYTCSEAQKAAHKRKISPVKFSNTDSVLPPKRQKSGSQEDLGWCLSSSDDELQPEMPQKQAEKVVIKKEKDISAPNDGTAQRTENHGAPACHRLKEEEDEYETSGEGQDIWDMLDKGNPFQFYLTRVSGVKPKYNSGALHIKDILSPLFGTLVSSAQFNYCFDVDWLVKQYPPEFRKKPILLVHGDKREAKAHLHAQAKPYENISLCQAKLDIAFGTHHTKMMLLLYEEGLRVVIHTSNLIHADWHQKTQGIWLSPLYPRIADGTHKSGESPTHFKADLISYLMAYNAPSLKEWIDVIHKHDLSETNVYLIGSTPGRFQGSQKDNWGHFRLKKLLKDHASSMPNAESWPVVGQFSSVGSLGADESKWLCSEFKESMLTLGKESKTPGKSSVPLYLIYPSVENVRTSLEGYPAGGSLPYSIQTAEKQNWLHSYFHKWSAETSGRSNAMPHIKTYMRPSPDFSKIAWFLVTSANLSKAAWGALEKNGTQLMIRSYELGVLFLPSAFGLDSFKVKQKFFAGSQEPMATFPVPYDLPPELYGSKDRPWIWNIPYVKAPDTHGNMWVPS
# Outline: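 Loss of AlphaScreen signal reports Tdp1 cleavage of a dual-labelled DNA substrate. Conditions: 1 nM E. coli-derived enzyme, 15 nM substrate, 15 min compound preincubation, 5 min reaction, 10 min bead incubation, all at room temperature.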
# [11] = Confirmation and Secondary Assay for Modulators of Hemoglobin Beta Chain Splicing at IVS2 654 locus (AID 910; active = well fitted curve in the direction sought with a large enough effect; an effect the other way counts as inactive or inconclusive;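 also: HeLa cells stably carrying EGFP split by mutant beta-globin IVS2-654 intron; % of control where 0% means no effect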); conditions: HeLa EGFP-654 splicing reporter, GFP fluorescence, 48 h; series mostly up to 38.3 µM
# Outline: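 HeLa cells stably expressing EGFP interrupted by β-globin IVS2-654 intron, seeded overnight in Opti-MEM/2% FCS, then treated 2 days at 37 °C. Restored splicing read as total peak GFP intensity per well by laser scanning cytometry (488 nm excitation, 500–520 nm emission); 500 nM antisense PNA as control.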
# [12] = Confirmation and Secondary Assay for Modulators of Hemoglobin Beta Chain Splicing at IVS2 705 locus (AID 930; active = well fitted curve in the direction sought with a large enough effect; an effect the other way counts as inactive or inconclusive;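 also: HeLa cells stably expressing the EGFP-705 splicing reporter; GFP fluorescence per well restored by corrected splicing of the IVS2-705 intron in EGFP; % of control where 0% means no effect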); conditions: HeLa EGFP-705 splicing reporter, GFP fluorescence, 48 h; series mostly up to 38.3 µM
# Outline: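 Splice-correction reporter: EGFP cDNA split by beta-globin intron 2 bearing the 705 mutation, stably in HeLa. Compound incubation 2 days, 37C; fluorescent objects 5-250 µm summed per well.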
structure (smiles),measurement,setting,value
Cl/C=C/CCl,Potency,[1],> 92 µM
same,Potency,[2],inactive
C=CC(=O)OCC(C)C,Potency,[1],> 92 µM
same,Potency,[2],inactive
CN=C=O,Potency,[1],> 92 µM
O=[N+]([O-])c1c(Cl)c(Cl)c(Cl)c(Cl)c1Cl,Potency,[1],> 92 µM
same,activation,[3],15.3% and 4.1%
same,outcome,[4],inactive
S=c1[nH]c2ccccc2[nH]1,Potency,[1],> 92 µM
same,activation,[3],-0.602%
same,outcome,[4],inactive
same,Potency,[2],inactive
Nc1ccc(-c2ccc(N)c(Cl)c2)cc1Cl,Potency,[1],19 µM (active)
OCC(Cl)CCl (configuration not stated),Potency,[2],inactive
Nc1ccc(Oc2ccc(N)cc2)cc1,Potency,[1],> 92 µM
same,Potency,[2],inactive
Oc1ccc(Cl)c(Cl)c1,Potency,[1],> 92 µM
N#C/C=C/C#N,Potency,[1],20.8 µM (active)
N#CCc1ccccc1,Potency,[1],> 92 µM
C=CCOCC1CO1 (configuration not stated),Potency,[1],> 92 µM
[C-]1=CC=CC1.[C-]1=CC=CC1.[Cl-].[Cl-].[Ti+4],Potency,[1],55.7 µM (active)
CCCCCCCCCCCOC(=O)c1ccccc1C(=O)OCCCCCCCCCCC,Potency,[1],> 92 µM
N#Cc1cccc(NC(=O)N2CCCC3(CCN(C(=O)c4ccncc4)CC3)C2)c1,Potency,[5],> 20 µM
Oc1cc(Cl)c(Cl)c(Cl)c1,Potency,[6],inactive
same,activation,[7],3.7%
COc1ccc(CNc2cc(-c3ccoc3)ncn2)c(OC)c1,Potency,[5],> 20 µM
O=S(=O)(c1ccccc1)N1CCC2(CCN(c3ncccn3)CC2)CC1,Potency,[5],> 20 µM
COc1ccc(NC(=O)N2CC[C@@]3(CCCN(C(=O)c4cc(C(F)(F)F)cc(C(F)(F)F)c4)C3)C2)cc1,Potency,[5],> 20 µM
COc1ccc(CNc2ncnc3ccc(-c4cccc(NS(C)(=O)=O)c4)cc23)c(OC)c1,Potency,[5],> 20 µM
COc1ccc(NC(=O)N2CCCC3(CCNCC3)C2)cc1,Potency,[5],> 20 µM
O=C(c1ccncc1)N1CCC2(CCCN(Cc3ccccc3)C2)CC1,Potency,[5],> 20 µM
O=C(O)c1cc[c]([Sb](=[O])([OH])[OH])cc1[N+](=O)[O-],Potency,[8],10 µM (active)
same,Potency,[9],0.0562 µM (active)
same,Potency,[10],2 µM (active)
CC(=O)NCCNc1ncnc2ccc(-c3ccccc3Cl)cc12,Potency,[5],> 20 µM
O=c1cnc2cnc(Oc3ccccc3)nc2n1C1CC1,Potency,[5],> 20 µM
CN(C)c1ccc(N=Nc2ccccc2)cc1,activation,[7],-4.32%
CCCN(CCC)c1c([N+](=O)[O-])cc(C(F)(F)F)cc1[N+](=O)[O-],Potency,[6],inactive
same,outcome,[11],inactive
same,outcome,[12],inactive
same,activation,[3],-14.6% and 7.28%
same,outcome,[4],inactive
